Assay results: PubChem BioAssay AID624246 (National Center for Advancing Translational Sciences (NCATS), 2012)
The whole screen tested about 370,000 compounds, of which about 100 (0.027%) were called active. Calls come from the whole dose curve; as a rule, active = well fitted inhibition curve with a large enough effect in the polarisation, with a control signal flat; inconclusive = small, poorly fitted or top-dose-only effect, or effect the other way, or a change in a side signal; inactive = no such curve, though single readings can be large or run the other way; the % refers to the polarisation. Shown is part of a subset that was picked to be rich in actives. A call without a number means that no potency is given here.

Target: Transcriptional regulator ERG (Homo sapiens) (UniProt P11308)
Experiment: qHTS for Small Molecule Inhibitors of the ERG Ets/DNA interaction
Settings: fluorescence polarization, His-ERG Ets domain / labelled DNA; series mostly up to 76.9 µM
From the text: The Ets family of proteins is a family of ~30 conserved transcription factors defined by the presence of an ~85 amino acid domain referred to as the Ets domain, which mediates sequence-specific DNA binding to a core DNA element GGAA/T.The Ets family member ERG has been linked to several neoplasms. […] More extensive studies of the effects of over-expression of ERG in prostate cells have recently been carried out and have shown that over-expression of ERG results in increased invasion. […] We will carry out a high throughout screen to identify inhibitors of the interaction between ERG and DNA using a fluorescence polarization (FP) assay with a His-tagged ERG Ets domain and fluorescently-labeled DNA probes to develop small molecule inhibitors of this interaction as probes to test this hypothesis and lay the groundwork for the development of targeted therapies against ERG. NIH Molecular Libraries Probe Production Network [MLPCN] NIH Chemical Genomics Center [NCGC] Grant: NS066464 PI Name: John Bushweller, University of Virgina
1.5 ul of protein solution (1 uM ERG domain in 300mM KCl, 50mM Tris-HCl, 1mM EDTA, 1mM DTT, pH 7.5); 20 nl Control plate and compound library plate; 1.5 ul mixture of 5 nM Fluorescein-DNA and 100nM Texas-615-DNA solution in same buffer as above solution; measure fluorescence polarization sequentially for fluorescein (Excitation = 480 nm, Emission = 535s, 535p nm) and Texas red (Excitation = 555 nm, Emission = 632s, 632p nm).
Potency is the fitted concentration of half-maximal effect.

Sequence of Transcriptional regulator ERG (Homo sapiens) (P11308 whole entry, looked up): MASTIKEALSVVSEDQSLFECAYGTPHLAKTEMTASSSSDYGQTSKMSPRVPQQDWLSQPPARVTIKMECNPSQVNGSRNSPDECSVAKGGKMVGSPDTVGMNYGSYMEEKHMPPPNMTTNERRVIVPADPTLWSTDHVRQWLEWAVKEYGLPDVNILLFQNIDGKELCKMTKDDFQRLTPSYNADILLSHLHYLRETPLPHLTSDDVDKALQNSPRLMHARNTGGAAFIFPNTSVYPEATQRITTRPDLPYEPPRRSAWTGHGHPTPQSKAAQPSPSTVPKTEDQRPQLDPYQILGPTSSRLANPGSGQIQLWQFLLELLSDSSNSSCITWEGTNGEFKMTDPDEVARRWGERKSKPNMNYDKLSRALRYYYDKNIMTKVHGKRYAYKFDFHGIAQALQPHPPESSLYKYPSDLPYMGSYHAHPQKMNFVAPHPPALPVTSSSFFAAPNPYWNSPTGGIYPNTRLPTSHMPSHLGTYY

SMILES	Potency
Cc1ccc(-n2ncc3c(NCCCn4ccnc4)ncnc32)cc1Cl	inactive
CC1=C(C(=O)OCC(C)C)C(c2ccc(OCc3ccccc3)cc2)N2C(=O)CCSC2=N1 (stereo unspecified)	inactive
Cc1ccccc1C(=O)NCc1nc(-c2ccc(Cl)cc2)no1	inactive
C/C(=N/NC(=O)CCc1ccccc1)c1ccco1	28.2 µM (active)
CCOC(=O)c1ccc(CN(Cc2ccccc2)S(=O)(=O)c2ccc(Cl)cc2)cc1	inactive
O=C(NCCCO)C(=O)Nc1c2c(nn1-c1ccccc1)CSC2	inactive
CCc1ccc(CNC(=O)c2ccc(CS(=O)c3ccc(Br)cc3)o2)cc1 (stereo unspecified)	inactive
CCOc1ccc(-c2cc3nc(C4CCN(C(=O)OC(C)(C)C)CC4)c(C(=O)Nc4ccc(C(=O)OC)cc4)cn3n2)cc1	inactive
CC(C)CCNC(=O)CSc1nc2ccccc2nc1Cc1ccc(Cl)cc1	inactive
COc1cccc(N=C2SC(C(=O)Nc3cccc(Cl)c3)CC(=O)N2C)c1 (stereo unspecified)	inactive
CCOC(=O)c1ccc(NC(=O)C2CC(=O)N(c3ccc(C(C)C)cc3)C2)cc1 (stereo unspecified)	inactive
COc1ncnc2c1N=C1CC(C)(C)CC(N)=C1S2	35.5 µM (active)
CC(=O)Nc1ccc(NC(=O)c2cc3sccc3n2Cc2ccc(F)cc2)cc1	inactive
O=C(/C=C/c1ccccc1)Nc1cc(-c2nc3cc(Cl)ccc3o2)ccc1Cl	inactive
CCCn1c(NCc2ccc(N(CC)CC)cc2)nc2ccccc21	inactive
Fc1cccc(-n2ncc3c2ncn2nc(-c4ccccc4Cl)nc32)c1	inactive
CC(=O)Nc1ccc(NC(=O)CSc2nnc3c4cc(Br)ccc4n(C)c3n2)cc1	inactive
COc1cccc(Cn2c(CNS(=O)(=O)c3ccc(Cl)s3)nc3cccnc32)c1	inactive
CC(C)Cn1c(=O)c2ccccc2n2c(CCC(=O)N3CCN(c4cccc(Cl)c4)CC3)nnc12	inactive
Cc1ccc(Cn2c(CNC(=O)Cc3cccc(C)c3)nc3cccnc32)cc1	inactive
CC(C)c1ccc(OCC(=O)N(Cc2ccc(N(C)C)cc2)C2CCS(=O)(=O)C2)cc1 (stereo unspecified)	inactive
COc1ccccc1-c1cc2nc(C)c(CCC(=O)O)c(C)n2n1	inactive
CCCN1CCc2nc(N3CCN(C)CC3)ncc2C1	inactive
Cc1nc(SCC(=O)Nc2ccc(C(=O)O)cc2)n[nH]1	inactive
COc1cccc(Cn2c(SCc3ccc(C(=O)N4CCCCC4)cc3)nc3ccncc32)c1	inactive
COc1ccc(-c2cn3nc(N4CCC(C(=O)Nc5cccc(C)c5C)CC4)sc3n2)cc1	inactive
